Test systems include SK-MEL-2 melanoma; EKVX NSCLC; SN12C renal; UO-31 renal; TK-10 renal; ACHN renal; CAKI-1 renal; A498 renal; CCRF-CEM leukemia; MOLT-4 leukemia; SR leukemia; RPMI-8226 leukemia; OVCAR-8 ovarian; OVCAR-5 ovarian; OVCAR-4 ovarian; SK-OV-3 ovarian; IGROV1 ovarian; OVCAR-3 ovarian; HS 578T breast; NCI/ADR-RES ovarian.
Test in all cases: NCI-60 one-dose screen, 48 h (100 = growth as untreated, 0 = no growth, -100 = all killed)
Holding throughout (settings): 10 µM unless noted

This is part of a sample that, as a whole, favours compounds with a hit. Of some 83,000 tested, about 20% had one in any assay.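 Plates (96-well) were seeded with cells, treated with compound at one concentration, and incubated for 48 hours before percent growth was determined.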 Unmarked numbers belong to inactive results. Activity calls are given as the source filed them. Rule for the calls: active = growth percent below 10; inactive = the rest.

On to `CC(=O)Nc1ccc(S(=O)(=O)Nc2ccc(-c3ccc4c(c3)NC(=O)/C4=C\c3ccc[nH]3)cc2)cc1`, for which the growth was 93.8% in the assay with SK-MEL-2 melanoma; 55.6% in the assay on EKVX NSCLC; 100% in the assay on SN12C renal; 73.1% with UO-31 renal; 69.3% in the assay with TK-10 renal; 75.5% with ACHN renal. Moreover, the growth in the assay with CAKI-1 renal is 76.7%; in the assay on A498 renal, 139%; with CCRF-CEM leukemia, 80.2%; with MOLT-4 leukemia, 71.6%; in the assay on SR leukemia it was 34.7%; with RPMI-8226 leukemia, 78.3%. In addition, the growth in the assay on OVCAR-8 ovarian is 98%; in the assay with OVCAR-5 ovarian, 79.5%; in the assay on OVCAR-4 ovarian, 67.8%; in the assay with SK-OV-3 ovarian, 104%; with IGROV1 ovarian it was 81.2%; in the assay with OVCAR-3 ovarian, 141%. The growth with HS 578T breast was 98.6%; in the assay with NCI/ADR-RES ovarian, 107%.

`Cc1ccc(C(=O)Nc2cc(-n3ccnc3)cc(C(F)(F)F)c2)cc1-n1cc(-c2cnc3cccnn23)nn1`: the growth was 61.1% in the assay on SK-MEL-2 melanoma; 117% in the assay on EKVX NSCLC; 105% in the assay on SN12C renal; 61.4% in the assay on UO-31 renal; 135% in the assay on TK-10 renal; 97.8% in the assay with ACHN renal. For the same compound, the growth with CAKI-1 renal was 113%; in the assay on A498 renal, 180%; with CCRF-CEM leukemia it was 96%; in the assay on MOLT-4 leukemia it was 105%; with SR leukemia, 114%; with RPMI-8226 leukemia, 85.2%. The growth with OVCAR-8 ovarian was 103%; in the assay on OVCAR-5 ovarian, 66.6%; in the assay on OVCAR-4 ovarian, 104%; in the assay on SK-OV-3 ovarian, 124%; with IGROV1 ovarian, 104%; in the assay on OVCAR-3 ovarian, 133%. Further, the growth in the assay with HS 578T breast is 94.9%; in the assay with NCI/ADR-RES ovarian, 115%.

As to `O=C(N/N=C/c1ccoc1)c1[nH]c2ccc(Br)cc2c1-c1ccccc1`, the growth with SK-MEL-2 melanoma is -84.5% (active); in the assay with EKVX NSCLC, -97.6% (active); in the assay with SN12C renal, -95.8% (active); in the assay with UO-31 renal, -82.5% (active); with TK-10 renal, -82.5% (active); in the assay on ACHN renal, -100% (active). Besides, the growth with CAKI-1 renal was -99.6% (active); in the assay on A498 renal it was -82.9% (active); in the assay with CCRF-CEM leukemia, -12.1% (active); in the assay with MOLT-4 leukemia, -5.76% (active); with SR leukemia it was -13.1% (active); in the assay with RPMI-8226 leukemia it was 2.8% (active). Also, the growth in the assay with OVCAR-8 ovarian is -47.6% (active); with OVCAR-5 ovarian, -100% (active); with OVCAR-4 ovarian, -86.8% (active); with SK-OV-3 ovarian, -83.6% (active); in the assay with IGROV1 ovarian, -87.4% (active); in the assay with OVCAR-3 ovarian it was -45.8% (active). In addition, the growth is -28% (active) with HS 578T breast and -72.5% (active) in the assay with NCI/ADR-RES ovarian.

Take `N#C/C(=C/c1ccc([N+](=O)[O-])cc1)c1nnc(NC(=O)c2ccc(-n3c(=O)[nH]c4ccccc4c3=O)cc2)s1`: the growth with SK-MEL-2 melanoma was 103%; with EKVX NSCLC, 93.9%; with SN12C renal it was 94%; in the assay on UO-31 renal, 75.6%; in the assay with TK-10 renal, 108%; in the assay with ACHN renal, 96.3%. The growth in the assay on CAKI-1 renal was 92%; in the assay on A498 renal it was 132%; in the assay on CCRF-CEM leukemia, 97.8%; with MOLT-4 leukemia, 98.5%; with SR leukemia, 91.6%; with RPMI-8226 leukemia, 98.1%. Also, the growth was 93.4% with OVCAR-8 ovarian; 110% in the assay on OVCAR-5 ovarian; 95.6% in the assay on OVCAR-4 ovarian; 104% in the assay with SK-OV-3 ovarian; 98.6% in the assay on IGROV1 ovarian; 103% with OVCAR-3 ovarian. Also, the growth was 101% in the assay with HS 578T breast and 94.2% in the assay with NCI/ADR-RES ovarian.

For the compound `COc1cc(/C=N/NC(=O)c2ccc(OCc3nc4ccc(Cl)cc4[nH]3)cc2)cc(OC)c1OC`, the growth in the assay on SK-MEL-2 melanoma is 74.5%; with EKVX NSCLC it was 33.3%; with SN12C renal it was 48.7%; in the assay on UO-31 renal, 45.5%; with TK-10 renal, 74.9%; in the assay on ACHN renal, 39.1%. The growth in the assay with CAKI-1 renal is 40.5%; in the assay on A498 renal it was 121%; with CCRF-CEM leukemia, 3.83% (active); in the assay on MOLT-4 leukemia, 12.1%; with SR leukemia, 33%; with RPMI-8226 leukemia it was 2.76% (active). The growth in the assay on OVCAR-8 ovarian is 34.5%; in the assay on OVCAR-5 ovarian it was 76.3%; with OVCAR-4 ovarian, 67.1%; in the assay on SK-OV-3 ovarian it was 97.7%; with IGROV1 ovarian, 43.1%; with OVCAR-3 ovarian, 55.7%. Moreover, the growth with HS 578T breast was 58.3%; in the assay with NCI/ADR-RES ovarian, 80.6%.

Take `C=CCSc1nnc(-c2ccc(-c3nc4ccccc4[nH]3)cc2)o1`: the growth is 95% in the assay with SK-MEL-2 melanoma; 71.5% in the assay with EKVX NSCLC; 83.8% in the assay on SN12C renal; 56.1% in the assay on UO-31 renal; 87.7% with TK-10 renal; 78.1% with ACHN renal. Besides, the growth with CAKI-1 renal was 63.9%; in the assay with A498 renal, 113%; in the assay on CCRF-CEM leukemia, 32.6%; in the assay with MOLT-4 leukemia, 38.1%; with SR leukemia, 81%; in the assay on RPMI-8226 leukemia it was 34.9%. Further, the growth is 55.9% in the assay on OVCAR-8 ovarian; 105% in the assay with OVCAR-5 ovarian; 46.1% with OVCAR-4 ovarian; 96.1% in the assay on SK-OV-3 ovarian; 101% in the assay with IGROV1 ovarian; 91.5% in the assay with OVCAR-3 ovarian. In addition, the results for the growth in the assay on HS 578T breast and with NCI/ADR-RES ovarian were 79% and 61.1%, respectively.

As to `COc1ccc2[nH]c(O)c(N=Nc3nc(-c4ccc(C#N)cc4)cs3)c2c1`, the growth is 95.8% in the assay on SK-MEL-2 melanoma; 63.9% with EKVX NSCLC; 20.3% in the assay on SN12C renal; 18.3% with UO-31 renal; 55.3% in the assay on TK-10 renal; 22.2% with ACHN renal. The growth with CAKI-1 renal is 35.4%; with A498 renal it was 13.2%; with CCRF-CEM leukemia, 86.4%; with MOLT-4 leukemia, 84.2%; in the assay with SR leukemia, 17.4%; in the assay with RPMI-8226 leukemia it was 34.9%. Further, the growth was 58.2% in the assay on OVCAR-8 ovarian; 94.1% in the assay on OVCAR-5 ovarian; -46.8% (active) with OVCAR-4 ovarian; 104% with SK-OV-3 ovarian; 77.6% in the assay with IGROV1 ovarian; 8.62% (active) in the assay on OVCAR-3 ovarian. The results for the growth in the assay on HS 578T breast and in the assay on NCI/ADR-RES ovarian were 36.5% and 63.1%, respectively.

These data come from PubChem BioAssay (NCI).
